# Measured values: PubChem BioAssay AID602179 (National Center for Advancing Translational Sciences (NCATS), 2012)
# Screen size: about 390,000 compounds; about 360 (0.092%) were called active. Calls follow the shape of the dose curve; as a rule, active = well fitted inhibition curve with a large enough effect; inconclusive = small, poorly fitted or top-dose-only effect; inactive = no such curve, though single readings can be large or run the other way. The sample as a whole holds a higher share of actives than the screen did.
# Biological target: Isocitrate dehydrogenase [NADP] cytoplasmic (Homo sapiens) (UniProt O75874)
# Experiment: qHTS for Inhibitors of mutant isocitrate dehydrogenase 1 (IDH1): qHTS; also: nearly all actives have a fitted effect of over 65% in size
# Conditions: IDH1-R132H enzyme, NADPH consumption, diaphorase/resazurin fluorescence; series mostly up to 76.6 µM; activity change, negative = inhibition: at the top concentration
# From the text: Unbiased genomic sequencing for 22 glioma genomes found recurrent mutation of isocitrate dehydrogenase 1 (IDH1) on chromosome 2q33-a gene encoding the cytosolic isoform of IIDH1associated with the tricarboxylic acid cycle (TCA) that catalyzes the oxidative decarboxylation of isocitrate, yielding alpha-ketoglutarate and CO2 via NADP+ to NADPH conversion. Subsequent studies confirmed the recurrent IDH mutations in up to 70% of secondary gliomas and in 10% of AML cases. […] This in effect defines IDH1 as an oncogene, and provides an extraordinary opportunity to discover chemical probes against mutant IDH1 that may translate into much needed new therapies for glioma and AML patients. […] NIH Chemical Genomics Center [NCGC] NIH Molecular Libraries Probe Centers Network [MLPCN] MLPCN Grant: DA032129 Assay Submitter (PI): Lenny Dang, Agios Pharmaceuticals
# IDH1-R132H (0.5 ug/mL) was dispensed into black, solid-bottom 1536-well plates at 3 uL/well in 20 mM Tris-HCl (pH 7.5), 150 mM NaCl, 10 mM MgCl2, 4 mM beta-ME, and 0.05% protease-free BSA. Then, 23 nL of compounds or DMSO were delivered to each well using a pin tool. A pre-read was run on the Viewlux to identify fluorescent compounds (540 nm excitation filter, 598 nm emission filter, bodipy mirror and 2 second exposure). After 30 minutes of incubation with compound, 3 uL of substrate mix were dispensed (0.016 mM NADPH, 2 mM alpha-KG, 20 mM Tris-HCl (pH 7.5), 150 mM NaCl, 10 mM MgCl2, and 0.05% protease-free BSA). Plates were spun for 1 min at 1000xg and incubated at room temperature for 80 min. Then 1.5 uL of each detection reagent component for the coupling system were added (0.12 mg/mL diaphorase and 0.072 mM resazurin, each in 20 mM Tris-HCl (pH 7.5), 150 mM NaCl, 10 mM MgCl2, and 0.05% protease-free BSA ) The protein, substrate and two detection components were maintained at 4 °C throughout the screen. Additionally, the substrate and resazurin reagents were protected from light. The plates were measured on an Envision plate reader for fluorescence signal using a 540 nm excitation filter and 590 nm emission filter with 10 flashes. 1x and 0x (no-enzyme) IDH1-R132H enzyme control were used to normalize %Activity of identified inhibitors; 0x enzyme values corresponded to 100% Activity (full inhibition), while 1x IDH1-R132H enzyme values were used to normalize 0%Activity (no inhibition). Concentration-response curves were fitted to the signals arising from the resulting fluorescence. The concentration-effect curves were then classified based on curve quality (r2), response magnitude and degree of measured activity, and compounds were subsequently categorized based on their curve class. […] Keywords: isocitrate dehydrogenase, IDH1, IDH1-R132H, MLSMR, MLPCN, NIH Roadmap, qHTS, NCGC
# % is scaled to controls: 0 for no effect and ±100 for the full control effect; potency is read from the fitted curve at half-maximal effect.
# Chain of Isocitrate dehydrogenase [NADP] cytoplasmic (Homo sapiens) (O75874 whole entry R132H, change not shown): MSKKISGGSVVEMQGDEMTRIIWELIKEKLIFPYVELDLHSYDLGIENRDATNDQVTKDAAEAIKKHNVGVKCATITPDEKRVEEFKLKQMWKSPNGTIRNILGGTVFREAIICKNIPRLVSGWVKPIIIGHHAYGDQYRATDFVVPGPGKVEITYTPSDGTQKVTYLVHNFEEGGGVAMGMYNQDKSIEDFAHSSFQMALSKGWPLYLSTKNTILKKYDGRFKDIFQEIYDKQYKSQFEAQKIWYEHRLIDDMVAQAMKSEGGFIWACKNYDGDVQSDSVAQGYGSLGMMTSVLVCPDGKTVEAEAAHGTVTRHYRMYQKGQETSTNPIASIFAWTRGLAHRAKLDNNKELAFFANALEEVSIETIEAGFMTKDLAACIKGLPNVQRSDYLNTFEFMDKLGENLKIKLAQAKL
Compound,Potency,"activity change, negative = inhibition"
O=C(Nc1ccc(Cl)cc1C(=O)c1ccccc1)c1cc(Cl)cc(Cl)c1,,-0.857% (inactive)
CC(C)(C)c1ccc(S(=O)(=O)Nc2ccc(O)c(Sc3nc4ccccc4s3)c2)cc1,39.8 µM (active),
CC(C)Oc1ccc(NC(=O)c2cc3ccccc3o2)cc1,,44.4% (inactive)
CCOCCc1c(O)[nH]c(=S)[nH]c1=O,,0% (inactive)
Cn1c(O)c(C=NCCN2CCNCC2)c(=O)n(C)c1=O,,3.83% (inactive)
